Only some compounds are listed: those with a hit (about 12% of all), similar ones and a draw of the others.
L3MBTL1 block: inhibitors of human L3MBTL1; Potency, µM (highest dose often 57.1 µM), for the others: at the top dose activity, negative = inhibition, actives largely listed as inhibitors; AlphaScreen L3MBTL1–H3K9me1 peptide binding; 0.66% of 230,000 active; note: % is set by controls: 0 for no effect and ±100 for the full control effect; nearly all actives have a fitted effect of over 60% in size
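L3MBTL1 (50 nM) pre-complexed 30 min with biotinylated H3(1-15)K9me1 peptide (75 nM), then compounds added for 30 min at room temperature; AlphaScreen streptavidin donor/nickel chelate acceptor beads (10 ug/mL final) read after 30 min dark incubation.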
HP1b binding inh: inhibitors of HP1-beta chromodomain binding to methylated histone tails; P83916; Potency, µM (titrated, usually from 114 µM), for the others: top-dose activity change, negative = inhibition, usual class: inhibitors; AlphaScreen HP1-beta / biotin-H3K9me3 peptide binding; 0.56% of 390,000 active; note: nearly all actives have a fitted effect of over 70% in size
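HP1-beta protein (50 nM final) preincubated 30 min at room temperature with biotinylated H3(1-18)K9me3 peptide (50 nM) in PBS pH 7.4, 0.01% Tween-20, then compound added for 30 min. AlphaScreen streptavidin donor/nickel chelate acceptor beads (10 ug/mL final), 30 min dark, luminescence read.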
JMJD2A Tudor: JMJD2A Tudor domain (human) inhibition | AlphaScreen JMJD2A-Tudor / H3K4me3 peptide binding | O75164 | AID 504339 | 4.4% of 390,000 active | Potency, µM (series often up to 114 µM), for the others: top-dose activity change, negative = inhibition, usual class: inhibitors; note: % is set by controls: 0 for no effect and ±100 for the full control effect; nearly all actives have a fitted effect of over 50% in size
Target sequence (O75164 whole entry, looked up, the tested form may be a part): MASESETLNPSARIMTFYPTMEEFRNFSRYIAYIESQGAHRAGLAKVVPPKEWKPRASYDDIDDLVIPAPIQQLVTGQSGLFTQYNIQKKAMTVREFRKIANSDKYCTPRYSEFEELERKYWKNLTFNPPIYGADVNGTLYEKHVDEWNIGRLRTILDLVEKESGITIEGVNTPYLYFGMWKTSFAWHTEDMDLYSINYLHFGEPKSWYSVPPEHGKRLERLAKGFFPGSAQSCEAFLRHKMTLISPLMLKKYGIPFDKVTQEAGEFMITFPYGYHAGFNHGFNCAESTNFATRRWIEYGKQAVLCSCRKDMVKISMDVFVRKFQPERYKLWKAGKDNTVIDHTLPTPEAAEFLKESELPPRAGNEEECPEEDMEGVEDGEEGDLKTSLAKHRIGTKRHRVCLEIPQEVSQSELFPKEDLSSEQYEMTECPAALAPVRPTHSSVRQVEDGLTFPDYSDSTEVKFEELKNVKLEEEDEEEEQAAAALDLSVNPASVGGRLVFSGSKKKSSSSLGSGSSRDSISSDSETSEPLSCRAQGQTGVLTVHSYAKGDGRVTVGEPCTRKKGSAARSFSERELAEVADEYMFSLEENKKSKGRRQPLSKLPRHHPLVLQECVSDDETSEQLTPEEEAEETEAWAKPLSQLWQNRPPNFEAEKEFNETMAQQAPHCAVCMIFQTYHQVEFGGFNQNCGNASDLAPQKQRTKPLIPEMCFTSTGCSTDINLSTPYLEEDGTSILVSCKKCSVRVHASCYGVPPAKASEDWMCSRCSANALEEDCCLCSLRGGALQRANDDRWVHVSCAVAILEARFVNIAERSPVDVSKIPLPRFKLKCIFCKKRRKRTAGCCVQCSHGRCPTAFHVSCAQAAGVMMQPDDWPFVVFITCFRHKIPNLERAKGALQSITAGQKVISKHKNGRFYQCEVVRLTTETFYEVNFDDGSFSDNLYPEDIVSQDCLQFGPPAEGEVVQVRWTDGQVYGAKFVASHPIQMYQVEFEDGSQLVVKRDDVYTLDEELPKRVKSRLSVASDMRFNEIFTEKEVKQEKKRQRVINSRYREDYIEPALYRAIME
G9a inh: inhibitors of human histone lysine methyltransferase G9a; AID 504332; Potency, µM (series often up to 102 µM), for the others: at the highest dose activity, negative = inhibition, usual class: inhibitors; G9a H3K9 monomethylation, AlphaScreen, 2 h; 8.8% of 350,000 active; Q96KQ7; note: % is set by controls: 0 for no effect and ±100 for the full control effect; nearly all actives have a fitted effect of over 75% in size
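Quantitative HTS format: methyltransferase activity on a biotin-tagged H3K9 peptide is measured by AlphaScreen, using a rabbit anti-monomethyl-H3K9 antibody with streptavidin donor and anti-IgG acceptor beads. Final levels are 20 nM enzyme, 500 nM peptide, 20 uM SAM; 2 h RT.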
BAZ2B block: blocks human BAZ2B | Q9UIF8 | AlphaScreen BAZ2B-H3K14Ac peptide displacement | Potency, µM (series often up to 114 µM), without a hit: top-dose activity change, negative = inhibition, usual class: inhibitors | 4.4% of 360,000 active | AID 504333; note: % is set by controls: 0 for no effect and ±100 for the full control effect; nearly all actives have a fitted effect of over 60% in size
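BAZ2B (50 nM) with biotin-H3(5-23)K14Ac peptide (50 nM) in PBS pH 7.4, 0.01% Tween-20, preformed 30 min, then compound 30 min at room temperature; top concentration 110uM. AlphaScreen streptavidin donor/nickel chelate acceptor beads (10 ug/mL final), 20 min dark, signal read.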
Sfp PPTase inh: blocks B. subtilis Sfp PPTase activity; Q9F4F7; Biochemical Sfp PPTase activity, qHTS; Potency, µM, inactives show largest response in the series, negative = inhibition, usual class: inhibitors; 3.5% of 310,000 active; AID 1490;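 note: the enzyme is Sfp with the accession as filed and its product quenches rhodamine fluorescence; 0% = enzyme reaction without inhibitor and -100% = no enzyme wells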
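Fluorescence-quenching assay with 15 nM Sfp, 5 uM rhodamine-CoA and 12.5 uM BHQ-2-labelled ybbR peptide in pH 7.6 Hepes/MgCl2 buffer. Enzyme was pre-incubated with compound for 15 min at room temperature. Rate was taken from the 30-min fluorescence change (525/598 nm).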
* marks the source's active call; other numbers are inactive results; u = inconclusive; x = not tested or not shown; [ ] = another dose, or the depositor's remark. Calls come from the whole dose curve; as a rule, active = well fitted curve in the direction sought with a large enough effect; inconclusive = small, poorly fitted or top-dose-only effect, or another doubt; inactive = no such curve, though single readings can be large; an effect the other way counts as inactive or inconclusive. Potency is the fitted concentration of half-maximal effect.

SMILES	L3MBTL1 block	HP1b binding inh	JMJD2A Tudor	G9a inh	BAZ2B block	Sfp PPTase inh
c1ccc(-c2nnc(SCc3nc4ccccc4[nH]3)n2Cc2ccco2)cc1	-3.8%	2.0%	31.6µM*	x	-7.3%	-2.4%
COc1cccc2sc3cc(C#Cc4ccccn4)ccc3c(=O)c12	-1.8%	-6.7%	28.2µM*	x	x	x
O=C(NCCOC(=O)c1ccccc1)c1ccc([N+](=O)[O-])cc1	x	33.3%	-1.0%	-22.5%	-18.9%	7.6%
COC(=O)CN1C(=O)[C@H]2[C@@H](c3ccc(C)o3)N3C(=O)CN(Cc4ccccn4)C(=O)[C@@]3(C)[C@H]2C1=O	36.2%	38.6%	-12.9%	x	17.5%	u
CCOC(=O)C1=CNS(=O)(=O)NC1c1ccccc1 (stereo unspecified)	6.8%	25.7%	-15.1%	x	x	x
CCc1ccc(C(=O)CSc2nc3cc(S(=O)(=O)N4CCOCC4)ccc3n2CC)cc1	-0.1%	u	-16.2%	44.7µM*	-10.6%	u
COc1ccc(NC(=O)N(C)C[C@H]2Oc3c(NS(=O)(=O)c4cccs4)cccc3C(=O)N([C@@H](C)CO)C[C@@H]2C)cc1	2.5%	33.5%	-3.5%	x	x	x
Cc1ccc(S(=O)(=O)NNC(=O)CCCCC(=O)NNS(=O)(=O)c2ccc(C)cc2)cc1	1.0%	44.1%	-4.2%	44.7µM*	-11.8%	16.7%
COc1ccc(CCC(=O)O)c(O)c1	x	-2.7%	-23.8%	2.7%[12.7 µM]	u	19.6%
COc1ccc(S(=O)(=O)N2CCCCCC2)cc1C(=O)NCc1ccc(C)cc1	2.7%	22.7%	-5.5%	-2.3%[12.7 µM]	-4.2%	x
CC(C)(C)NC(=O)NC(=O)CN1CCN(c2ccccc2O)CC1	-10.5%	6.3%	-5.3%	-8.9%	-36.2%	17.9%
C/C(=N\NC(=O)c1cc(O)ccc1O)c1cccc(NC(=O)c2ccc(Cl)cc2)c1	x	u	u	15.8µM*	u	-7.2%
CN(C)c1nc(N2CCOCC2)nc(N(c2ccccc2)c2ccccc2)n1	4.0%	32.8%	-2.9%	u	-4.1%	-5.8%
O=C(O)c1cccc(-n2sc3ccccc3c2=O)c1	-5.2%	73.2%	2.82µM*	7.3%[0.501 µM]	8.91µM*	x
COc1ccc(N(C(=O)c2cnccn2)C(C(=O)NCc2ccccc2)c2ccc(O)cc2)cc1 (stereo unspecified)	x	17.0%	-8.5%	-1.0%[59 µM]	3.7%	-4.1%
O=C(N/N=C/c1ccc(OC(=O)c2ccccc2)cc1)c1cccnc1	x	u	-27.8%	20µM*	u	3.3%
COc1cccc(-n2c(C)cc(/C=C3\C(=N)N4N=C(CC(=O)N5CCOCC5)SC4=NC3=O)c2C)c1	x	16.0%	-1.8%	-5.0%	50.1µM*	-5.3%
Cc1ccc(S(=O)(=O)NC(=S)c2ccccc2)cc1	x	-9.9%	-7.7%	x	x	x
O=c1c2ccccc2sn1-c1nccs1	-0.1%	u	5.62µM*	1.41µM*	5.01µM*	2.24µM*
Cn1cccc1Cc1nnc(SCC(=O)NC2CCCC2)n1-c1ccc(F)cc1	x	36.9%	-29.6%	70.8µM*	-7.1%	-20.0%
COc1ccc(NC(=S)N2CCC(N(C)CC3CCCO3)CC2)cc1Cl (stereo unspecified)	5.0%	21.0%	-6.8%	-10.7%[59 µM]	7.7%	39.8µM*
COc1ccc(CNC(=O)Cc2nn(C)c(=O)c3ccccc23)cc1	0.4%	28.1%	-3.7%	7.8%	6.5%	4.6%

Bioassay records: PubChem BioAssay, National Center for Advancing Translational Sciences (NCATS)
